From ChEMBL document CHEMBL3988442, “University of Dundee, Small-Polar-MMV Screening Library” (2021) come the findings set out here.

The structures appear in SMILES notation. For some assays here: Entries with a potency or affinity are not part of this list.

Holding throughout (set-up): scale not given: direction of the effect not stated beside the values
Test [1] concerns the target Protein translocase subunit SecA (Escherichia coli (strain K12)) (UniProt P10408). Description: Assay to Identify E. coli SecA ATPase Inhibitors. Format: functional. The settings on record: 30 µM.
Test [2] concerns the target T1, Ubiquitin-activating enzyme e1, putative (Leishmania donovani (strain BPK282A1)) (UniProt E9BSI1).
T1 sequence (whole entry): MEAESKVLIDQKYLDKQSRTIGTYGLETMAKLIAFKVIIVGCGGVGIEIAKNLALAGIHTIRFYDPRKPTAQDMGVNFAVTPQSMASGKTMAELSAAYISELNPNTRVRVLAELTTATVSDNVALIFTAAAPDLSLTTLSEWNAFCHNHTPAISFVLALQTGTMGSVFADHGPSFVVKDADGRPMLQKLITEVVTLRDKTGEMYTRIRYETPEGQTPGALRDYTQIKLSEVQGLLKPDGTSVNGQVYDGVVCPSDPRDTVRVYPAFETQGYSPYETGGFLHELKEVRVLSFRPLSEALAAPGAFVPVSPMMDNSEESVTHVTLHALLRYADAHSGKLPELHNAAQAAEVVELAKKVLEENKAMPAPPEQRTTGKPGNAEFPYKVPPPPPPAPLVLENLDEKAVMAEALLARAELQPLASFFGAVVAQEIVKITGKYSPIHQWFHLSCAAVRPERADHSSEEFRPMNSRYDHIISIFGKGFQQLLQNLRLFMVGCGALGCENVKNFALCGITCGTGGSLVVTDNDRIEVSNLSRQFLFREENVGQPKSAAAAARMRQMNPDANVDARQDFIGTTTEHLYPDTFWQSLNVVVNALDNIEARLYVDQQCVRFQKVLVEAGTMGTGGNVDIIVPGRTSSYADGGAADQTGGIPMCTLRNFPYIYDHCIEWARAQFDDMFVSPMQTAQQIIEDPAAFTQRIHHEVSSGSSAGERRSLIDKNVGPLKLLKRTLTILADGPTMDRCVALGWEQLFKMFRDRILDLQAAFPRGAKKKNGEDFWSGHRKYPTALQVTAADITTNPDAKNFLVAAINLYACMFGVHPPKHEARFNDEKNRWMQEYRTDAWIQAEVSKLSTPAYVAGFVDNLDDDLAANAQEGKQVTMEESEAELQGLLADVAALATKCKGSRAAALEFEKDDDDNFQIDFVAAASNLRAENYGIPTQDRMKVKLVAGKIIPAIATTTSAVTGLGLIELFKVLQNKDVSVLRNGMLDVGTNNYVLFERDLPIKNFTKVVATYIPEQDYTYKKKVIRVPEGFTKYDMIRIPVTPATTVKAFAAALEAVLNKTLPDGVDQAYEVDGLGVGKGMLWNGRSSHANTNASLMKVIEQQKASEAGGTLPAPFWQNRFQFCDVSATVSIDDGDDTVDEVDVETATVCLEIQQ
Description: Leishmania donovani Ubiquitin Activating Enzyme (LdE1). It counts as functional. As to conditions: 30 µM.

Test [3] concerns the target AMP-activated protein kinase, AMPK (Homo sapiens) (UniProt P54646+O43741+P54619+Q9UGJ0+Q9Y478+Q13131+Q9UGI9). Description: AMP-dependent Kinase enzyme assay. An in vitro enzyme assay that detects ADP turnover that is directly proportional to AMPK activity. This uses naive AMPK that is activated during the assay with MK-8722. It counts as functional. As to conditions: 30 µM.

Test [4] has as its target Sialic acid-binding Ig-like lectin 9 (Homo sapiens) (UniProt Q9Y336). Briefly: Hs-Siglec9 ALPHAscreen SOP 20170721. The settings on record: 10 µM. (Alpha assays give light when donor and acceptor beads are brought close together.)
The next test relates to Trypanosoma cruzi. Briefly: Trypanosoma cruzi phosphomannomutase and mannose-1-phosphate guanylyltransferase assay. It counts as functional. The settings on record: 10 µM.
Test [5] addresses T2, Arginase-2, mitochondrial (Homo sapiens) (UniProt P78540).
T2 sequence (whole entry): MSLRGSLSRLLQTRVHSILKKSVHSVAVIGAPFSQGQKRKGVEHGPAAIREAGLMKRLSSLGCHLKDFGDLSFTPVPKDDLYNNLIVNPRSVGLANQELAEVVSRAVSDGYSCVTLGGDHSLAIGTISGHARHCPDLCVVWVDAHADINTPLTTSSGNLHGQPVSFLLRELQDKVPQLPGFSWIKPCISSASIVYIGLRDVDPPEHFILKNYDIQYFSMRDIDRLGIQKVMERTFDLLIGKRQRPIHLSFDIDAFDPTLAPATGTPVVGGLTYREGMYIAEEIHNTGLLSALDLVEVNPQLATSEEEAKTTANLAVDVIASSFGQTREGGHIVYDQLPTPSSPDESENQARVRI
Description: in vitro enzyme assay to detect the production of urea directly proportional to the activity of Arginase II. Note: in the data most compounds retested in dose-response had high values. Format: functional. The settings on record: 33.3 µM.

Test [6] deals with T3, Proteasome subunit beta (Trypanosoma cruzi) (UniProt O96673).
T3 sequence (whole entry): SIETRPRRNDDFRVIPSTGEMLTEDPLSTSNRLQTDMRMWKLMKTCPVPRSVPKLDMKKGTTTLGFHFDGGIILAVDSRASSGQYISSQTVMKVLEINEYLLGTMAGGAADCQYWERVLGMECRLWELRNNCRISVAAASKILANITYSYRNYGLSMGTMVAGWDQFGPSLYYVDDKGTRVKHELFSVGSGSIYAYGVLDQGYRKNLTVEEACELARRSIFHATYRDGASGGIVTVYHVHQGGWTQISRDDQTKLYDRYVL
Description: Trypanosoma cruzi proteasome chymotrypsin-like activity (TcProtChymo) assay. Note: in the data most compounds retested in dose-response had high values. The settings on record: 9.37 µM. Format: functional.

For a further test, the species on record is Homo sapiens. Description: To identify inhibition of the IFN signalling (Jak-Stat) pathway via expression of an eGFP reporter gene under the control of an IFN-stimulated response element (ISRE) containing MxA promoter. The settings on record: 30 µM. It counts as functional. (Reporter assays use an easily measured gene product as a stand-in for the process of interest.)

The target in test [7] is T4, Tyrosyl-tRNA synthetase, putative (Trypanosoma cruzi (strain CL Brener)) (UniProt Q4DSP6).
T4 sequence (whole entry): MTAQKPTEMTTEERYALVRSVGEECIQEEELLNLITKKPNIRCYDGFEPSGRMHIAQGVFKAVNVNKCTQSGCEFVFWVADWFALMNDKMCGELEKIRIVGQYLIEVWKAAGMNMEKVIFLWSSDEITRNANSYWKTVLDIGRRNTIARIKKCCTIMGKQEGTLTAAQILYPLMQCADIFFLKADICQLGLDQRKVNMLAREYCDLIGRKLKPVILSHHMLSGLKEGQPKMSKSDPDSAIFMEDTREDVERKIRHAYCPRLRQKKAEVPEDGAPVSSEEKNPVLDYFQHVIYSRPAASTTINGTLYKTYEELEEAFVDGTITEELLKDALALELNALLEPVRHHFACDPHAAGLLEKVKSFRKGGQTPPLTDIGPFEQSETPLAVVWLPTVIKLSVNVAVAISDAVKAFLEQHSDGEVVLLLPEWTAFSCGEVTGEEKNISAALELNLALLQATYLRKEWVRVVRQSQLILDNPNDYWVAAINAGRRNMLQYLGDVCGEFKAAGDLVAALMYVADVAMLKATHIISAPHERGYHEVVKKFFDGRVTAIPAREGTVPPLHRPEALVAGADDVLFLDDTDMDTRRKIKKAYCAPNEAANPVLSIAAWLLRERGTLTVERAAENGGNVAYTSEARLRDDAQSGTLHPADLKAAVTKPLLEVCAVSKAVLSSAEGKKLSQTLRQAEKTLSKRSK
Description: Trypanosoma cruzi tyrosyl tRNA synthetase (TcYRS) _High Tyrosine SOP. Note: in the data most compounds retested in dose-response had high values. The settings on record: 30 µM. It counts as functional.

Test [8] concerns the target T4, Tyrosyl-tRNA synthetase, putative (Trypanosoma cruzi (strain CL Brener)). Description: Trypanosoma cruzi tyrosyl tRNA synthetase (TcYRS) SOP. The settings on record: 30 µM. It counts as functional.
In test [9] the target is Chromo domain-containing protein 1 (Saccharomyces cerevisiae (strain ATCC 204508 / S288c) (Baker's yeast)) (UniProt P32657). Description: ScCHD-1 Enzyme Inhibition Assay. Note: in the data most compounds retested in dose-response had high values. Format: functional. The settings on record: 30 µM.
Chain of Chromo domain-containing protein 1 (Saccharomyces cerevisiae (strain ATCC 204508 / S288c) (Baker's yeast)) (P32657 whole entry, the tested form may be a part): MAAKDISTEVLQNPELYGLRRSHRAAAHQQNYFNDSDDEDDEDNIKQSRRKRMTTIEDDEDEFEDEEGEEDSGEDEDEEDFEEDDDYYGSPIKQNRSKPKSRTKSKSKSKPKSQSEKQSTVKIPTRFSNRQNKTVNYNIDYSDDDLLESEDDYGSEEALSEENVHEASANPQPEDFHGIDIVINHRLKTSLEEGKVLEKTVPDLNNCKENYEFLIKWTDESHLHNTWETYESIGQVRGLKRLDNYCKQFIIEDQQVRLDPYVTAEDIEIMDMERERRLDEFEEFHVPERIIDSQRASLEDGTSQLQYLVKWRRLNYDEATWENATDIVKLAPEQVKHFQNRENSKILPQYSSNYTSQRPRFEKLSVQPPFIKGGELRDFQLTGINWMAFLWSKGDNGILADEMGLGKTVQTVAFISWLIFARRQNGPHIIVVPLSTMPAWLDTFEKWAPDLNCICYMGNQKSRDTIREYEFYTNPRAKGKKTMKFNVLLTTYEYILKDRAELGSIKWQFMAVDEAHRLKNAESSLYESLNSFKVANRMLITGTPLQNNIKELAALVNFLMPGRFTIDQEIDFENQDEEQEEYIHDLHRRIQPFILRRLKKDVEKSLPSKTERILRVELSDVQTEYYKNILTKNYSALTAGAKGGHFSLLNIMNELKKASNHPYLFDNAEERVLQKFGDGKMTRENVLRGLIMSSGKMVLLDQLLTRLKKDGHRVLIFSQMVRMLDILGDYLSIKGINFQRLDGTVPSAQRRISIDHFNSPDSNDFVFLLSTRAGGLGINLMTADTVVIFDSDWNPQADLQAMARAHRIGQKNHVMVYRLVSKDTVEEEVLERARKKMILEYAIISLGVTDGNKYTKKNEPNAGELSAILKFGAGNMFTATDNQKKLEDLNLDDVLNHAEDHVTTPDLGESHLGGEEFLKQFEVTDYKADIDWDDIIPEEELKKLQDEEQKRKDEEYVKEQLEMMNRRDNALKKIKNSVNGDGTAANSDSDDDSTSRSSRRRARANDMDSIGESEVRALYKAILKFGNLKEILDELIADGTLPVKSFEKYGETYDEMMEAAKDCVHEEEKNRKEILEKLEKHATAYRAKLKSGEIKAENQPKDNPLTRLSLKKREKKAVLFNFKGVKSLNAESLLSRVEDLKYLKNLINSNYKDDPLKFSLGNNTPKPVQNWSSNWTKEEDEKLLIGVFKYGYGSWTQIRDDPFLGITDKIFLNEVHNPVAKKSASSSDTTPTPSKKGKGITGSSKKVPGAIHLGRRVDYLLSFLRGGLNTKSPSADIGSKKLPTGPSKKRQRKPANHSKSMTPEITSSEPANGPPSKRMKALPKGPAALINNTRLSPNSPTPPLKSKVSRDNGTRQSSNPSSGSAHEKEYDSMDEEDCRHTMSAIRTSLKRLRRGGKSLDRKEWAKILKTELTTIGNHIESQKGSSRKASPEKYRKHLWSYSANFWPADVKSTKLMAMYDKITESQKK

Chain of Sialic acid-binding Ig-like lectin 9 (Homo sapiens) (Q9Y336 whole entry): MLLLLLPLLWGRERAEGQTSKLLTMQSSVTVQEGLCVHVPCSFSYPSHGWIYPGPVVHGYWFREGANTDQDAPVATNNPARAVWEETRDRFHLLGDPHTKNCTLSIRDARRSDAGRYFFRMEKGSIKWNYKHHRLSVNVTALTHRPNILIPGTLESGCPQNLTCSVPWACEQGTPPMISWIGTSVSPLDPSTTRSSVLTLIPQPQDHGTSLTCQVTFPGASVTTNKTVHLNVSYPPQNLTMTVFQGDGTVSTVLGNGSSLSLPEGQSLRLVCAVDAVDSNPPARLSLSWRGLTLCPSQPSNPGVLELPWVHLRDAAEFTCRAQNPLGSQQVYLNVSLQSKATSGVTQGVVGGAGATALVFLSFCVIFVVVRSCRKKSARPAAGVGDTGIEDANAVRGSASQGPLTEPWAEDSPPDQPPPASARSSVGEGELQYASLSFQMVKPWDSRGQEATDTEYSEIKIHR
Chain of Protein translocase subunit SecA (Escherichia coli (strain K12)) (P10408 whole entry): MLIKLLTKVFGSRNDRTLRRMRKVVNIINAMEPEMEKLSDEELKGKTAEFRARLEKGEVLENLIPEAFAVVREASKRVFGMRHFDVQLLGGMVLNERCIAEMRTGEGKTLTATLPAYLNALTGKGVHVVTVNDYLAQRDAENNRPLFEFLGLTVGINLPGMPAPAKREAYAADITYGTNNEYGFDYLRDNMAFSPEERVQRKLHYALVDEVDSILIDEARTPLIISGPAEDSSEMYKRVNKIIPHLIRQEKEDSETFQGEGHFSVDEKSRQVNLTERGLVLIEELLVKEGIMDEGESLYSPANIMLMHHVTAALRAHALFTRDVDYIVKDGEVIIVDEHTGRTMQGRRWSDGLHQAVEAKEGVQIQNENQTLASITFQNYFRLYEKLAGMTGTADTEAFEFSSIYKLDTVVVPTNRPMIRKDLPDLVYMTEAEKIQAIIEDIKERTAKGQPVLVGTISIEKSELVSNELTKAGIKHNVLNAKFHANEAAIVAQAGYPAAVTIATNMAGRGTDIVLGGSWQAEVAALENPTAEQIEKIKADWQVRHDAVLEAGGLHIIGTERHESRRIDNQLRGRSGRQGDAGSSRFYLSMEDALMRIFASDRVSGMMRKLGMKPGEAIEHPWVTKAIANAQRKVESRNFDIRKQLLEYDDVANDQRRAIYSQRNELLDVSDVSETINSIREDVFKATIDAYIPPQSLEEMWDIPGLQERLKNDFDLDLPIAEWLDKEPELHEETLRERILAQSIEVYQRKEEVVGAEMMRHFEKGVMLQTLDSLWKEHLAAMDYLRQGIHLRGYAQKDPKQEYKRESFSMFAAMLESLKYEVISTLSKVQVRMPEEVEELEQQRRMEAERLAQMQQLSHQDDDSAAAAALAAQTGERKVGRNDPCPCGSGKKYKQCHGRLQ

As to `CO[C@H]1CCN(Cc2cnn(C)c2)[C@@H]2CN(Cc3cccnc3)C[C@H]12`, the Percent Effect in [1] was -0.848%; in [2], 12%; in [3], 6.27%; in test [4], -3.02%; in the test on Trypanosoma cruzi, -3.93%; in test [5], -8.63%. For the same molecule, the Percent Effect in [6] is 9.06%; in the test listed under Homo sapiens it was -3.47%; in test [7], 2.12%; in test [8], 5.13%; in test [9], -7.83%.
Consider `CC(C)NC(=O)COc1nc(C(C)C)no1`, for which the Percent Effect in [1] is -4.66%; in test [2], -2.7%; in test [3], -12.4%; in test [4], 41.5%; with Trypanosoma cruzi it was 9.07%; in test [5], 16.2%. Further, the Percent Effect in [6] is 4.48%; in the test listed under Homo sapiens, 6.57%; in test [7], -0.529%; in test [8], 9.76%; in test [9] it was -4.43%.
For `Cc1ccc(=O)n(CC2(O)CCN(Cc3cnc(C)nc3)CC2)n1`, the Percent Effect in [1] was -6.32%; in test [2], 6.76%; in [3] it was 4.75%; in test [4], -1.5%; in the test on Trypanosoma cruzi, -2.96%; in test [5], -3.48%. Moreover, the Percent Effect was 11.9% in test [6]; 17.5% in the test filed under Homo sapiens; -1.07% in test [7]; 3.9% in test [8]; 5.12% in test [9].
Consider `Cn1cc(-c2cnc(N3CCOCC3)nc2)cc1C(=O)NCCO`, for which the Percent Effect in test [1] is -0.798%; in [2] it was 5.33%; in test [3], 1.84%; in test [4], -0.344%; in the test with Trypanosoma cruzi it was -8.86%; in [5] it was 5.83%. Further, the Percent Effect was 8.37% in [6]; -3.42% in the test listed under Homo sapiens; 0% in test [7]; 6.41% in test [8]; -7.59% in test [9].
`CN(C)CC(=O)N1CCC2(CC1)CN(c1ccsc1)C(=O)CO2`: the Percent Effect is -9.33% in test [1]; 2.67% in test [2]; 3.11% in test [3]; -6.49% in test [4]; -4.33% with Trypanosoma cruzi; -0.233% in test [5]. For the same molecule, the Percent Effect in test [6] is 3.96%; in the test filed under Homo sapiens, 15.6%; in [7] it was 0%; in [8], -3.85%; in test [9] it was -3.46%.
In the case of `Cc1ccn(-c2ccccc2NCc2ncc[nH]2)n1`, the Percent Effect in [1] is -7.12%; in test [2], 8.22%; in test [3], -9.03%; in test [4], -1.61%; with Trypanosoma cruzi, 0.783%; in test [5] it was 3.18%. The Percent Effect in [6] is 9.41%; in the test filed under Homo sapiens, -4.65%; in test [7] it was 4.3%; in test [8] it was 10%; in test [9] it was -3.33%.
`CC(C)c1nc2n(n1)CC(NCc1nnc(-c3ccco3)o1)CC2` (stereo not given): the Percent Effect in test [1] was -2.41%; in test [2], 0%; in test [3], -14.3%; in test [4] it was -0.788%; in the test with Trypanosoma cruzi it was 5.94%; in [5], 0.802%. For the same molecule, the Percent Effect is -3.06% in test [6]; -2.24% in the test listed under Homo sapiens; 3.45% in test [7]; 6.17% in test [8]; -0.171% in test [9].
As for `CN(C)c1ncccc1CNC(=O)N1CCCC1c1ccsc1` (stereo not given), the Percent Effect is -9.33% in test [1]; 18.2% in test [2]; -4.46% in [3]; 4.94% in test [4]; -2.43% with Trypanosoma cruzi; 0.712% in test [5]. Further, the Percent Effect is 2.2% in test [6]; 1.32% in the test filed under Homo sapiens; 5.83% in test [7]; 14.6% in test [8]; -6.19% in test [9].
Consider `CC(=O)N1CCC(Oc2ccc(Cl)cn2)CC1`, for which the Percent Effect was -1.02% in test [1]; 5.48% in test [2]; -4.62% in [3]; 4.94% in [4]; 4.5% with Trypanosoma cruzi; 8.64% in test [5]. In addition, the Percent Effect is 3.19% in test [6]; 18.8% in the test filed under Homo sapiens; 3.23% in test [7]; 7.5% in test [8]; -4.92% in test [9].
As for `Cc1cc2c(cc1C)C(NCc1nnc3n1CCCCC3)CCCO2` (stereo not given), the Percent Effect in test [1] is 0.0306%; in [2], 2.7%; in [3], -8.53%; in test [4], 10.2%; in the test on Trypanosoma cruzi it was 6.94%; in [5] it was 17.1%. Besides, the Percent Effect was 0.944% in [6]; -23.2% in the test listed under Homo sapiens; 2.15% in [7]; 6.17% in test [8]; -5.02% in test [9].
